Source: PubChem
An excerpt weighted towards active compounds, which were near 1.4% of everything screened.
MEX-5 binding: C. elegans MEX-5 TCR-2 RNA binding activity; activity score (negative = inhibition of binding), % at 10 µM; 0.38% of 300,000 active; AID 1832; MEX-5/FITC-TCR2 RNA binding, fluorescence polarization; hits give low values;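 active means inhibition past about -25% in most replicates, and total fluorescence under double the plate's negative control median, limit read from the data; inconclusive means replicates evenly split on the limit, or fluorescence at least double controls; inactive means too little inhibition in most replicates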
MCL1-BIM inh: disrupts human MCL1 binding to BIM-BH3 peptide; Q07820; GST-MCL1 / FITC-Bim-BH3 fluorescence polarization; inhibition, % at 10.9 µM; 0.68% of 320,000 active; AID 2057;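 active means inhibition above the mean inhibition of all tested compounds plus 3 SD, set per campaign, cut at about 40% in these data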;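 further: higher means more loss of mP so more displacement of Bim peptide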
eLon inh: inhibits E. coli Lon protease; P0A9M0; purified E. coli Lon protease, fluorescence polarization; inhibition, % at 7.94 µM; 0.42% of 360,000 active; in the data active means inhibition above about 13%, passing the limit was not always enough
Target sequence (P0A9M0 whole entry, looked up): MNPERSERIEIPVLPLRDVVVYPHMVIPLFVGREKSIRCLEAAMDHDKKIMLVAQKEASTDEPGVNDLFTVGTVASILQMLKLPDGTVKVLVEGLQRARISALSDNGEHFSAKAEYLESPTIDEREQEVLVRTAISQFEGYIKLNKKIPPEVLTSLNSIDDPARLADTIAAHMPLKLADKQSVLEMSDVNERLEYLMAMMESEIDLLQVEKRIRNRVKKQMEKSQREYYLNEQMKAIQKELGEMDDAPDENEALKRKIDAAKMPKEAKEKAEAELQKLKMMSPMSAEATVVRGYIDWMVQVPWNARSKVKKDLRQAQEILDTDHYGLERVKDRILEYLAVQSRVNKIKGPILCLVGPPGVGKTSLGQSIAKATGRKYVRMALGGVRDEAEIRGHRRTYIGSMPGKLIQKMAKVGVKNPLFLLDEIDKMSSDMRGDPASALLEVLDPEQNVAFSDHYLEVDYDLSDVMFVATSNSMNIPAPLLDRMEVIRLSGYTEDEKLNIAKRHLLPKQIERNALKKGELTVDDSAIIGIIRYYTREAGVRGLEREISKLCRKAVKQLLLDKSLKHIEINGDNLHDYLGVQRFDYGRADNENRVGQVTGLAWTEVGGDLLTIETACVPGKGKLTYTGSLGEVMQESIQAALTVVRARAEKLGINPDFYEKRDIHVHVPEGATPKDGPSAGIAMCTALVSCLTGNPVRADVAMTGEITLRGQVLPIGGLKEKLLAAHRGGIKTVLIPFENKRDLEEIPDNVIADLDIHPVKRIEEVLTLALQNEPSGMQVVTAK
Bcl-xL primary: blocks human Bcl-xL binding to Bim BH3 peptide; Q07817; GST-Bcl-xL / FITC-Bim BH3 peptide fluorescence polarization; inhibition, % at 10.9 µM; 0.7% of 320,000 active; AID 2129;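 active means inhibition above the mean of all tested compounds plus 3 SD, cutoff set per campaign, cut at about 30% in these data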;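 further: inhibitors lower millipolarization by displacing the labeled peptide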
GLD-1 TGE inh: GLD-1-TGE RNA interaction inhibition (C. elegans); Q17339; purified GLD-1 + fluorescein TGE RNA, fluorescence polarization; inhibition, % at 5.96 µM; 0.44% of 320,000 active;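 active means percent inhibition above a per-plate cutoff, the plate mean of test compounds plus 3 SD, cut at about 30% in these data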
E coli Lon conf: confirmation of E. coli Lon protease inhibitors. shares compounds with eLon inh. purified E. coli Lon, fluorescence polarization. inhibition, % at 7.94 µM. 31% of 1,400 active. AID 602230; in the data active means inhibition above about 16%
Large screens that a line does not name were inactive (follow-up assays come after a bar, where shown).

O=Cc1cc(N=Nc2cccc(C(=O)O)c2)ccc1O	eLon inh 15.3 | E coli Lon conf 24.3
N#CC1=C(N)Oc2ccc3ccc(O)cc3c2C1c1ccsc1 (configuration not stated)	MEX-5 binding -46.9, eLon inh active (no result: MCL1-BIM inh, Bcl-xL primary, GLD-1 TGE inh) | E coli Lon conf active
Cc1ccc2cccc(OCC(=O)NCCC3=CCCCC3)c2n1	none (no result: MEX-5 binding, MCL1-BIM inh, Bcl-xL primary)
CC1SCC(=O)N(CC(=O)Nc2ccc3c(c2)OCCO3)C1=O (configuration not stated)	none
O=C(Nc1ccc(Oc2ccccc2)cc1)c1ccc(Cn2c(=O)[nH]c3ccsc3c2=O)cc1	none
C=CC[C@H](CC(=O)N(CCO)Cc1ccccc1)C(=O)N[C@@H](COC(=O)[C@@H](CC=C)CC(=O)OC(C)(C)C)Cc1c[nH]c2ccccc12	eLon inh 21.0 (no result: MEX-5 binding, MCL1-BIM inh, Bcl-xL primary) | E coli Lon conf inactive
O=C(Nc1ccccc1)c1ccc(-c2ccc([N+](=O)[O-])cc2)o1	eLon inh 29.9 | E coli Lon conf inactive
O=C(COC(=O)c1cc[n+]([O-])cc1)Nc1cccc(Cl)c1Cl	eLon inh 16 | E coli Lon conf inactive
O=C(CCC(=O)N1CCOc2ccccc21)NCCN1CCOCC1	none
O=Cc1cc(N=Nc2ccccc2Cl)ccc1O	eLon inh 25.3 | E coli Lon conf 36.5
C=CCOc1ccccc1CNc1ccc2[nH]c(=O)[nH]c2c1	eLon inh 25.3 | E coli Lon conf inactive
COc1ccc2c(Cl)c(C(=O)N/N=C/c3ccc4c(c3)OCO4)sc2c1	none
Cc1ccc(N2CC(C(=O)Nc3ccc(N4CCOCC4)cc3)CC2=O)cc1C (configuration not stated)	none
CCCNC(=O)c1ccc2c(=O)c(O)c(-c3cccc(Br)c3)[nH]c2c1	MEX-5 binding -84, eLon inh 143 | E coli Lon conf 135
C=CCOn1c(=O)c(-c2cc3ccccc3o2)[n+]([O-])c2ccccc21	MEX-5 binding -27.1, eLon inh 17.2, Bcl-xL primary 45.5 | E coli Lon conf inactive
Cc1ccc(Cc2c(-c3ccc(F)cc3)nc3c(Cl)cc(C(F)(F)F)cn23)cc1	none (no result: MEX-5 binding, MCL1-BIM inh, Bcl-xL primary, GLD-1 TGE inh)
CCNC(=S)N=Nc1c(O)[nH]c2ccc(C(C)C)cc12	eLon inh 22.7 | E coli Lon conf 20.5
CC(NC(=O)CSc1nnnn1C1CC1)c1ccccc1Br (configuration not stated)	none (no result: MEX-5 binding, MCL1-BIM inh, Bcl-xL primary)
COc1ccc(/C=C/c2cc(C(=O)O)c3ccccc3n2)cc1	eLon inh active | E coli Lon conf inactive
O=C(O)c1ccc(-c2ccccc2)[nH]c1=O	none
Cc1nnc(NC(=O)c2ccc3c(c2)NC(=O)CS3)s1	eLon inh 25 (no result: MEX-5 binding) | E coli Lon conf inactive
CCOC(=O)Cn1c(-c2ccccc2)nc2ccccc2c1=O	none
COc1ccc(CCN2C(=O)CC(N3CCN(S(=O)(=O)c4ccccc4)CC3)C2=O)cc1 (configuration not stated)	eLon inh 12.3 | E coli Lon conf inactive
CCCOC(=O)C1C2C=CC(C2)C1C(=O)OCC(=O)c1ccccc1 (configuration not stated)	eLon inh 25 | E coli Lon conf 87
COCCNC(=O)C1Nc2ccc(C(F)(F)F)cc2C2C=CCC12 (configuration not stated)	none
COc1ccc(C2C(C#N)=C(N)OC3=C2C(=O)CC(C)(C)C3)c([N+](=O)[O-])c1OC (configuration not stated)	none
O=C(CN1CCSCC1)N/N=C/c1ccc(F)c(F)c1	eLon inh 27.0 | E coli Lon conf inactive
CC1(C)CC(=O)C2=C(C1)Nc1ccccc1NC2c1ccccc1F (configuration not stated)	eLon inh 33.5 | E coli Lon conf inactive
O=C(c1nc2ccccn2c1CN1CCCC(O)C1)N1CCN(C2CCCCC2)CC1 (configuration not stated)	eLon inh 19 | E coli Lon conf inactive
Cc1c(C2Nc3ccccc3NC3=C2C(=O)CC(C)(C)C3)cnn1C (configuration not stated)	eLon inh 143.7 | E coli Lon conf inactive
COC(=O)CCC(=O)OC1(C)C(=O)C=C2C=C(C3CC3)N(C(CO)CO)C=C2C1=O (configuration not stated)	eLon inh 27 | E coli Lon conf inactive
O=C(CNC(=O)c1cccc(F)c1)N/N=C/C=C/c1ccccc1	eLon inh 17 | E coli Lon conf inactive
CCN1CCN(C(=O)Nc2cc(Cl)ccc2OC)CC1	none
Cc1cccc(/C=N/NC(=O)C(C)Nc2cccc3ccccc23)n1 (configuration not stated)	eLon inh 61 | E coli Lon conf 105
COc1ccccc1-c1nc2n(n1)C(c1ccc(Cl)cc1)C(C(N)=O)=C(C)N2 (configuration not stated)	eLon inh 15.5 | E coli Lon conf inactive
Cc1ccc(C(C)C)c(OCC(=O)NN=C2CCCC(=O)C2)c1	eLon inh 42.9 (no result: MEX-5 binding, MCL1-BIM inh, Bcl-xL primary) | E coli Lon conf inactive
Cc1ccc(-n2c(O)c(C=Nc3ccc4c(c3)OCO4)c3ccccc3c2=O)cc1C	none
ON(CCc1ccccn1)CCc1ccccn1	eLon inh 37.6 (no result: MEX-5 binding, MCL1-BIM inh, Bcl-xL primary, GLD-1 TGE inh) | E coli Lon conf 25.1
O=C(COC(=O)Cc1ccc(Cl)cc1)NC1CCCC1	eLon inh 50 (no result: MEX-5 binding) | E coli Lon conf inactive
CCOC(=O)N(C)OC(=O)Nc1ccc(Cl)c(Cl)c1	eLon inh 19 | E coli Lon conf 25
NC1=Nc2cccc3cccc1c23	eLon inh 29 (no result: MEX-5 binding) | E coli Lon conf 17
Cc1ccc(S(=O)(=O)NC(=O)NCc2ccc(Cl)cc2)cc1	eLon inh 15.5 | E coli Lon conf inactive
O=C(Cc1ccc(Br)cc1)N1CCN(c2ccccc2O)CC1	eLon inh 24.4 | E coli Lon conf inactive
CN1/C(=N\O)c2cccc3cccc1c23	none
Oc1c(Br)cc(Br)cc1/C=N/n1c(-c2ccccc2)n[nH]c1=S	none
CC(C)(C)c1ccc(C(=O)N/C(=C\c2cccs2)C(=O)NCc2ccco2)cc1	none
CN(C)CCN(CC1CCCN(Cc2ccccc2F)C1)C(=O)c1ccc(Cl)cc1 (configuration not stated)	none
Cc1ccc2cccc(N)c2n1	eLon inh 31 (no result: MEX-5 binding) | E coli Lon conf inactive
COCCNC(=O)C(c1ccc(C)cc1)N(C(=O)C(=O)NC1CCCC1)c1ccc2c(c1)OCCO2 (configuration not stated)	none
CN(C)C(=S)SCC(=O)NCc1ccc(F)cc1	none
CCOc1ccccc1NC(=O)C1CCN(C(=O)c2cccs2)CC1	none
CC1CCN(C(=O)CN(c2cccc(F)c2)S(C)(=O)=O)CC1	none
O=C(Nc1ccc(Cl)c(Cl)c1)c1ccc(Cn2c(=O)[nH]c3ccsc3c2=O)cc1	eLon inh 27 | E coli Lon conf inactive
O=C1CCC(=O)c2ccc3c4c(ccc1c24)CC3	none (no result: MEX-5 binding, MCL1-BIM inh, Bcl-xL primary, GLD-1 TGE inh)
